# GDH-TPI counter: GDH-TPI coupling enzyme inhibitors, primary screen, artefact control for M. tuberculosis FBA inhibitor project, biochemical, absorbance, full deck; GDH-TPI coupled enzyme counterscreen, NADH absorbance; inhibition, % at 4.8 µM; 360,000 tested, 1.2% active; AID 588335, 2011
# CCHF vOTU inh: CCHFV vOTU protease inhibitors, primary screen, biochemical, Pep-AMC substrate, fluorescence; Crimean-Congo hemorrhagic fever virus L polyprotein viral ovarian tumor (vOTU) protease …; inhibition, % at 11.5 µM; 370,000 tested, 0.55% active; AID 651958, 2012
# RecA splice inh: Mtb RecA intein splicing inhibitors, primary screen, biochemical, fluorescence, HTS; Protein RecA (Mycobacterium tuberculosis (strain ATCC 25618 / H37Rv)), P9WHJ3; cell-free RecA intein splicing; inhibition, % (no concentration beside the values); 290,000 tested, 0.75% active; in the data active = inhibition above about 30%
# Target sequence (P9WHJ3 whole entry, looked up, canonical isoform): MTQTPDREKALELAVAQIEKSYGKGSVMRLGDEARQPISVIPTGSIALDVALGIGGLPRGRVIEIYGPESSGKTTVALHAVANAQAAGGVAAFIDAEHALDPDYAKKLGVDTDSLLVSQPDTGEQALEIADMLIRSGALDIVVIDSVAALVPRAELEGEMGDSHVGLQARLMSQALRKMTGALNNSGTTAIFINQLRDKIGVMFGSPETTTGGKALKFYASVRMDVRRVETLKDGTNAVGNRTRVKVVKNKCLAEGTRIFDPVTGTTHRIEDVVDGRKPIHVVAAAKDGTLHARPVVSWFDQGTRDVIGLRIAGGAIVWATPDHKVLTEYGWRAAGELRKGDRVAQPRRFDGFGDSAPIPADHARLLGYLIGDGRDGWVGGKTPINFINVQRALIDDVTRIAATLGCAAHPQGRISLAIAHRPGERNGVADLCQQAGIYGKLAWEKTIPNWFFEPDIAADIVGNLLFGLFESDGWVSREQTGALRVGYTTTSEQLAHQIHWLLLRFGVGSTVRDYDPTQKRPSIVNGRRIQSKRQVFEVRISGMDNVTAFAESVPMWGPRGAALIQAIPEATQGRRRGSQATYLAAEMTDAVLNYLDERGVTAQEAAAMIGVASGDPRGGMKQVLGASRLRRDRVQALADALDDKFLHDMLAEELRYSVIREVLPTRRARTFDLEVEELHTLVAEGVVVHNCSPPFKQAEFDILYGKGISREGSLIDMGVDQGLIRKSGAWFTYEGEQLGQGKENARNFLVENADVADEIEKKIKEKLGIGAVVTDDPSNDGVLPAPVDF
# FBA Mtb inh: Mtb FBA enzyme inhibitors, primary screen, biochemical, fluorescence, strain H37Rv; purified M. tuberculosis FBA, fluorescence read-out; inhibition, % at 1 µM; 360,000 tested, 2.3% active; in the data active = inhibition above about 27%
# Numbers stand for hits; - = inactive; . = no result given; + = active, no number. In the library only some 4.2% were active in any assay of this set; here they are far more common. Rule as the data show it, unless noted: active = inhibition above about 30%; inactive = the rest.
SMILES,GDH-TPI counter,CCHF vOTU inh,RecA splice inh,FBA Mtb inh
c1ccc2c(N3CCOCC3)nc(-c3ccncc3)nc2c1,33,-,-,-
COc1ccc(/C=C/C(=O)Nc2ccccc2C(=O)N2CCCC2)cc1,36.4,-,-,-
Cc1cc(=O)[nH]c2c(C)c(Cl)ccc12,.,.,-,.
Cc1ccc2[nH]c3ccccc3c(=O)c2c1,-,-,-,136.3
Clc1ccc(-c2cn3cccnc3n2)cc1,-,-,-,+
O=C(O)c1ccc2c(c1)C(=O)N(c1ccc([N+](=O)[O-])cn1)C2=O,36,-,-,-
COc1ccc(C(=O)/C=C/NCc2ccc(F)cc2)cc1OC,34,-,-,-
CNc1cnc(-c2ccc(C(=O)N3CCOCC3)cc2)cn1,-,-,.,+
COc1cc(/C=N/NC(=O)c2c(C)nc3ccc(Cl)cn23)cc(OC)c1OC,36,-,-,-
Cc1cccc(C2CC(c3ccccc3)=NN2c2ccc(S(N)(=O)=O)cc2)c1 (centres undefined),-,-,.,+
O=C(OCc1cn(Cc2c(F)cccc2F)nn1)N1CCOCC1,.,-,.,.
O=c1c2c(nc3n1CCCCC3)-c1ccccc1CC21CCCC1,-,-,-,-
COc1ccc2c(C)c(CC(=O)N3CCN(C(=O)C4COc5ccccc5O4)CC3)c(=O)oc2c1 (centres undefined),-,-,-,144.3
COC(=O)c1ccc(C(C(=O)NC2CCCCC2)N(Cc2ccc(F)cc2)C(=O)Cc2cccs2)cc1 (centres undefined),-,-,-,-
CCCCCCN1CCN(C2CN(Cc3cn(Cc4cccc(C(F)(F)F)c4)nn3)S(=O)(=O)C2)CC1 (centres undefined),.,-,.,.
Cc1ccccc1N(CC(=O)N1CCN(Cc2ccccc2)CC1)S(C)(=O)=O,-,-,.,-
CC1(C)CC(NC(=O)Nc2ccc([N+](=O)[O-])cc2)CC(C)(C)N1,31.7,-,-,-
COc1ccc(C)cc1NC(=O)COC(=O)c1c(-c2ccccc2)noc1C,-,-,.,-
C=CCc1c(C)c(C#N)c2nc3ccccc3n2c1N1CCCCC1,-,-,-,-
CCOc1ccc(/C(O)=C2/C(=O)C(=O)N(c3ccccn3)C2c2ccc(F)cc2)c(C)c1 (centres undefined),-,-,-,-
O=C(CSc1nc2ncccc2[nH]1)N1CCOCC1,.,-,.,.
COc1ccc(C(=O)NCCS(=O)(=O)N2CCc3ccccc3C2)cc1,-,-,-,-
C=CCn1c(=O)c(C#N)cc2c(=O)n3ccccc3nc21,-,-,-,+
Cc1nc2sc(-c3ccccc3)cc2c(=O)n1N,47,-,-,-
CCCc1[nH]nc2c1C(c1ccccc1OCC)C(C#N)=C(N)O2 (centres undefined),-,-,67,-
SMILES,GDH-TPI counter,CCHF vOTU inh,RecA splice inh,FBA Mtb inh
Cc1ccc(S(=O)(=O)Nc2cccc(-c3cn4ccsc4n3)c2)cc1,-,-,-,-
CCC[N+](CC#CCO)(CC#Cc1ccccc1)CCC,-,-,-,146
COc1ccc(/C=C/C(=O)Nc2ccccc2C(=O)O)cc1,-,-,-,-
COc1ccc(/C=C/C(=O)Nc2ccccc2C(=O)O)cc1OC,46.9,-,-,-
CN(C)C(=O)c1ccc2c(c1[N+](=O)[O-])C(=O)c1ccccc1C2=O,-,-,55,-
COc1ccc(CNC(=O)N2CCc3ccccc3C2)cc1Cl,-,-,-,-
Cc1cccc(NC(=O)c2cnc3sccn3c2=O)n1,33,-,-,-
CCc1cc(=O)oc2c3c(cc(OCC(=O)NCc4cccnc4)c12)OC(C)(C)CC3,-,-,-,+
Cc1c(Cl)c(=O)oc2cc(OCC(=O)NCc3cccs3)ccc12,-,-,.,37
CN(C)c1ccc(C=NNC(=O)c2cccnc2)cc1,51.8,-,.,-
Cc1c(N2C(=O)CSC2c2ccccc2)c(=O)n(-c2ccccc2)n1C (centres undefined),-,-,-,-
O=C1CCC/C1=C/Nc1ccc(Cl)cc1,32,-,-,-
Cc1ccc(C(=O)N/N=C\c2cccnc2)s1,-,-,-,-
O=C(NN=C1CCCC1)c1[nH]c2ccc(Cl)cc2c1-c1ccccc1,-,-,-,-
CCOC(=O)c1c(N)n(CCOC(=O)c2cccs2)c2nc3ccccc3nc12,-,-,-,173
Cc1ccc(-c2nc3ncccc3o2)cc1NC(=O)COc1ccccc1,-,-,-,-
COCCN1C(=O)COc2ccccc2C1C(=O)NCc1ccccc1 (centres undefined),.,-,.,.
COc1ccc(C(=O)/C=C/Nc2ccc(S(N)(=O)=O)cc2)cc1OC,58,-,-,-
CC(=O)Nc1nc(-c2ccccc2)cc(-c2ccco2)c1C#N,-,-,.,+
CCOc1ccc(/C(O)=C2/C(=O)C(=O)N(CCCN3CCOCC3)C2c2ccc(C)cc2)cc1C (centres undefined),-,-,-,-
O=S(=O)(Nc1cccc(-c2cn3ccsc3n2)c1)c1ccc(F)cc1,-,-,-,-
Cc1c(C(=O)O)sc2nc(-c3cccs3)cc(C(F)(F)F)c12,-,-,-,32
Cc1c(C(=O)C(=O)N2CCC3(CC2)OCCO3)c2ccccc2n1C,46.3,-,-,-
Cc1ccc(C(=O)n2cnc3ccccc32)cc1C,-,-,36,-
CCc1cc(C(=O)O)c(NC(=O)/C=C/c2ccc(OC)cc2)s1,73.8,-,-,-
SMILES,GDH-TPI counter,CCHF vOTU inh,RecA splice inh,FBA Mtb inh
O=C(O)c1cccc(Nc2c3ccccc3nc3ccccc23)c1,-,-,-,124.2
CCc1noc(C)c1C(=O)Nc1sc(C(=O)N(C)C)c(C)c1C#N,-,-,-,-
C[C@H](NC(=O)C1CCN(S(=O)(=O)c2ccccc2)CC1)C(=O)NCc1ccc(Cl)cc1Cl,-,-,-,-
CC(C)NC(=O)OC[C@@H]1CSCCS(=O)(=O)N1,.,-,.,.
COC(=O)C1CN(Cc2cn(CCOC(C)=O)nn2)CCS(=O)(=O)N1Cc1ccccc1 (centres undefined),.,-,.,.
CCOC(=O)c1sc(NC(=S)NC(=O)c2ccco2)nc1C,34.6,-,-,-
Cc1cc(=O)oc2c3c(cc(OCC(=O)NCCN4CCOCC4)c12)OC(C)(C)CC3,-,-,.,191.3
COc1cc(/C=N/NC(=S)NCCN2CCOCC2)cc(OC)c1O,49,-,-,-
O=C(C1CC(=O)N(c2ccc(Cl)cc2)C1)N1CCC(c2nc3ccccc3[nH]2)CC1 (centres undefined),-,-,-,-
COc1ccc2nc(C3CCCCC3)c3c(c2c1)CCC3,-,-,-,-
C=CCC[C@@H](Cc1ccc(F)cc1)C(=O)OC[C@H](C)NC(=O)[C@H](CC=C)CC(=O)N(CCO)Cc1ccccc1,-,-,.,134
CC(=O)N(Cc1ccco1)c1nc(C(=O)Nc2ccc(Cl)cc2)c(C)s1,-,-,-,-
O=C(O)/C=C/C(=O)Nc1ccc(Oc2ccc(NC(=O)/C=C/C(=O)O)cc2)cc1,.,.,-,.
COc1ccc2c(c1OC)C(=O)N1N=C(c3ccc(Br)cc3)CC21 (centres undefined),-,.,-,-
Cc1ccccc1NC(=O)Nc1nnc([C@@H]2C[C@H](O)[C@@H](CO)O2)s1,-,-,.,-
CCCc1[nH]nc2c1C(c1cccnc1)C(C#N)=C(N)O2 (centres undefined),-,-,.,-
O=C1CC(c2ccccc2)CC(O)=C1C=NC1CCCCC1 (centres undefined),-,-,-,-
CCOC(=O)c1sc(Nc2ccccc2)nc1C,-,-,-,-

# Screens deposited in PubChem BioAssay by several laboratories.
